Measured values published in PubChem BioAssay (NCI).
This is part of a sample that, as a whole, favours compounds with a hit. Of some 83,000 tested, about 20% had one in any assay.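 Testing used 96-well plates and a 48-hour single-concentration exposure. Example: -40 means 40% of the starting cells died.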 Active and inactive are the calls of the source. How the source made its calls: active means growth percent below 10; inactive means the rest.

How the values were obtained:
Test in all cases: NCI-60 one-dose screen, 48 h (100 = growth as untreated, 0 = no growth, -100 = all killed)
Conditions in all cases: 10 µM unless noted
T-47D breast = tested on: T-47D breast
BT-549 breast = tested on: BT-549 breast
MDA-MB-435 melanoma = tested on: MDA-MB-435 melanoma
SW-620 colon = tested on: SW-620 colon
MCF7 breast = tested on: MCF7 breast
HCT-116 colon = tested on: HCT-116 colon
HCC-2998 colon = tested on: HCC-2998 colon
KM12 colon = tested on: KM12 colon

Measured: growth

COc1cc(OC)cc(C(=O)Nc2sc3c(c2C(N)=O)CCC(=O)C3)c1
inactive: BT-549 breast 11.1% | MDA-MB-435 melanoma 41.7% | SW-620 colon 18.6% | MCF7 breast 24.4% | HCC-2998 colon 88.3% | KM12 colon 12%
active: T-47D breast 7.67% | HCT-116 colon 7.89%

COc1cc(-c2nc(SC(C)C)n(C(C)C)c(=O)c2C#N)ccc1OCc1ccccc1
inactive: T-47D breast 52.6% | BT-549 breast 93.8% | MDA-MB-435 melanoma 85% | SW-620 colon 52.4% | MCF7 breast 75.3% | HCT-116 colon 42.9% | HCC-2998 colon 87.6% | KM12 colon 95.1%

CN1CCN(c2ccc(/C=N/n3cnc4oc(-c5ccccc5)cc4c3=N)cc2)CC1
inactive: T-47D breast 84.1% | BT-549 breast 89.7% | MDA-MB-435 melanoma 94.7% | SW-620 colon 94% | MCF7 breast 81.1% | HCT-116 colon 73.9% | HCC-2998 colon 101% | KM12 colon 63.7%

COc1ccc(Cn2cc3c(c2-c2cc(OC)c(OC)c(OC)c2)CCc2c(CN4CCCC4)noc2-3)cc1
inactive: T-47D breast 42.9% | BT-549 breast 76% | SW-620 colon 26.4% | MCF7 breast 15.5% | HCT-116 colon 18% | HCC-2998 colon 24.9% | KM12 colon 14.9%
active: MDA-MB-435 melanoma -39.2%

C=C1CC[C@@H]2[C@]3(C)COC(c4ccccc4)O[C@@H]3CC[C@@]2(C)[C@@H]1C/C=C1/C(=O)OC[C@H]1O (stereo partly drawn)
inactive: T-47D breast 70.6% | BT-549 breast 63.8% | MDA-MB-435 melanoma 81.4% | SW-620 colon 49.7% | MCF7 breast 46.1% | HCT-116 colon 38.4% | HCC-2998 colon 108% | KM12 colon 86.1%

CCC(CC)N1C(=O)/C(=c2\sc3n(c2=O)NC2C(N=3)N(CC)C(=O)N2CC)c2ccccc21 (stereo not drawn)
inactive: T-47D breast 86.1% | BT-549 breast 102% | SW-620 colon 48.2% | MCF7 breast 35.8% | HCT-116 colon 27.9% | HCC-2998 colon 65.9% | KM12 colon 11.2%
active: MDA-MB-435 melanoma 9.51%

N/C(=N\C(N)=N\c1nc2ccccc2s1)c1ccncc1Cl
inactive: T-47D breast 55.4% | BT-549 breast 43.8% | SW-620 colon 24.1% | MCF7 breast 75.6% | HCT-116 colon 23.3% | HCC-2998 colon 76.6% | KM12 colon 24.1%
active: MDA-MB-435 melanoma 6.13%

CCO/C=N/C1=C(C#N)C(c2ccc(OC)cc2)c2sc3c(CC)cccc3c2O1 (stereo not drawn)
inactive: T-47D breast 35.8% | BT-549 breast 63% | SW-620 colon 35.3% | MCF7 breast 24.6% | HCT-116 colon 24.1% | HCC-2998 colon 44.3% | KM12 colon 18.9%
active: MDA-MB-435 melanoma -39.2%

Cc1ccc(-n2c(/C=C3\C(=O)Nc4ccccc43)ccc2CO)cc1
active: MDA-MB-435 melanoma -10.3%
inactive: T-47D breast 77.4% | BT-549 breast 66.6% | SW-620 colon 43.3% | MCF7 breast 34.5% | HCT-116 colon 52.8% | HCC-2998 colon 95.7% | KM12 colon 18.8%

CC(C)(C)c1ccc(CC(=O)Nc2sc3c(c2C(N)=O)CCC(=O)C3)cc1
active: T-47D breast -15.4% | BT-549 breast 9.57% | MDA-MB-435 melanoma 1.24% | SW-620 colon 3.83% | MCF7 breast 5.89% | HCT-116 colon 5.7% | KM12 colon -3.85%
inactive: HCC-2998 colon 25.5%

O=C(Nc1cccc(Cl)c1)Nc1nc2ccc([N+](=O)[O-])cc2o1
active: T-47D breast -10.9% | SW-620 colon 7.83% | HCT-116 colon 5.21% | KM12 colon 7.17%
inactive: BT-549 breast 24% | MDA-MB-435 melanoma 19.2% | MCF7 breast 12.1% | HCC-2998 colon 24.3%

CCCCCc1ccc(S(=O)(=O)Nc2cccc(-c3csc(NCCN4CCN(C)CC4)n3)c2)cc1
active: SW-620 colon 2.57% | HCT-116 colon 4.07% | HCC-2998 colon -6.69%
inactive: T-47D breast 80.1% | BT-549 breast 95.1% | MDA-MB-435 melanoma 29.7% | MCF7 breast 15.5% | KM12 colon 77.7%

COc1ccc([C@H]2[C@H](O)C(=O)N2c2cc(OC)c(OC)c(OC)c2)cc1F
active: BT-549 breast -21.1% | MDA-MB-435 melanoma -10.4% | HCT-116 colon 0.995% | KM12 colon 9.99%
inactive: T-47D breast 68.7% | SW-620 colon 22.2% | MCF7 breast 11% | HCC-2998 colon 10.9%

CCCCCCCn1cc2c(NCCc3ccccc3)ncnc2n1
inactive: T-47D breast 94.5% | BT-549 breast 100% | MDA-MB-435 melanoma 96.6% | SW-620 colon 92.8% | MCF7 breast 86.9% | HCT-116 colon 96.6% | HCC-2998 colon 116% | KM12 colon 97%

O=C(Nc1cccc(C(F)(F)F)c1)c1cc(-c2ccc(F)cc2F)ccc1O
active: T-47D breast 2.56% | BT-549 breast 1.83% | MDA-MB-435 melanoma 4.23% | MCF7 breast 2.4% | HCT-116 colon 3.8% | KM12 colon 3.77%
inactive: SW-620 colon 10.8% | HCC-2998 colon 15.2%

CC(C)(C)c1ccc(C(=O)Nc2nc3ccc(O)cc3s2)cc1
inactive: T-47D breast 28.5% | BT-549 breast 62.9% | MDA-MB-435 melanoma 34.3% | SW-620 colon 14.2% | MCF7 breast 15.8% | HCT-116 colon 45.6% | HCC-2998 colon 14.7% | KM12 colon 14%

NC(=O)c1c(NC(=O)c2ccccc2C(F)(F)F)sc2c1CCC(=O)C2
active: MCF7 breast 5.93% | HCT-116 colon 9.24% | KM12 colon 9.45%
inactive: T-47D breast 14.1% | BT-549 breast 14.7% | MDA-MB-435 melanoma 14.7% | SW-620 colon 19% | HCC-2998 colon 33.3%

NC(N)=Nc1ccc(Oc2cccc(Nc3ccc(Cl)c(C(F)(F)F)c3)c2)cc1
active: KM12 colon 7.04%
inactive: T-47D breast 35.3% | BT-549 breast 77% | MDA-MB-435 melanoma 32.3% | SW-620 colon 30.2% | MCF7 breast 11.3% | HCT-116 colon 27.5% | HCC-2998 colon 20.3%

O=C(O)c1ccc(-n2cc(CNc3cc(F)c(F)c(F)c3)c(-c3ccc(F)cc3)n2)cc1
inactive: T-47D breast 85.5% | BT-549 breast 107% | MDA-MB-435 melanoma 96.1% | SW-620 colon 103% | MCF7 breast 58.3% | HCT-116 colon 88.5% | HCC-2998 colon 102% | KM12 colon 92.9%

CCn1c(SCC(=O)Nc2cccc(C(=O)/C=C/c3cc(OC)c(OC)c(OC)c3)c2)nc2ccccc2c1=O
active: HCT-116 colon -28.8%
inactive: T-47D breast 49.3% | BT-549 breast 52.8% | MDA-MB-435 melanoma 36.7% | SW-620 colon 14.9% | MCF7 breast 19.9% | HCC-2998 colon 42.2% | KM12 colon 44.6%

COc1cc(/C=C/C(=O)c2ccc(NC(=O)CSc3nnc(-c4ccc(-c5nc6ccc(Cl)cc6[nH]5)cc4)o3)cc2)cc(OC)c1OC
inactive: T-47D breast 106% | BT-549 breast 85.6% | MDA-MB-435 melanoma 24.1% | SW-620 colon 87.4% | MCF7 breast 91.8% | HCT-116 colon 90.5% | HCC-2998 colon 96.3% | KM12 colon 80.6%

C#CCOc1ccc(/C=N\Nc2nc(-c3ccc(C)cc3)cs2)cc1OC
inactive: T-47D breast 61.7% | BT-549 breast 80.7% | MDA-MB-435 melanoma 91.6% | SW-620 colon 95.4% | MCF7 breast 62.5% | HCT-116 colon 88% | HCC-2998 colon 101% | KM12 colon 85.6%

COc1ccc(CCN2C(=O)CSC2=S)cc1
inactive: T-47D breast 50.7% | BT-549 breast 112% | MDA-MB-435 melanoma 77.6% | SW-620 colon 61.3% | MCF7 breast 24.2% | HCT-116 colon 84.6% | HCC-2998 colon 110%
active: KM12 colon 6.12%

C=CCn1c(SCC(=O)Nc2ccc(C(=O)/C=C/c3ccc(Cl)cc3)cc2)nnc1-c1c[nH]c2ccccc12
inactive: T-47D breast 60.5% | BT-549 breast 111% | MDA-MB-435 melanoma 83.5% | SW-620 colon 88.3% | HCC-2998 colon 97.1% | KM12 colon 80.4%
active: MCF7 breast 9.26% | HCT-116 colon -46%

COc1ccc(N2CCN(C3=C(Cl)C(=O)C(C)=C(C)C3=O)CC2)cc1
inactive: T-47D breast 30% | BT-549 breast 117% | MDA-MB-435 melanoma 105% | SW-620 colon 113% | MCF7 breast 92.1% | HCT-116 colon 99.3% | HCC-2998 colon 111% | KM12 colon 107%

O=C(NNc1nc2cc(F)cc(F)c2n2cccc12)c1cnccn1
inactive: T-47D breast 10.3% | BT-549 breast 24.1% | MDA-MB-435 melanoma 31.3% | SW-620 colon 21.7% | HCT-116 colon 12.3% | HCC-2998 colon 49.9% | KM12 colon 28.7%
active: MCF7 breast 3.97%

CC(C)(C)n1nnnc1C(Nc1cccc2c1OCO2)c1cc2cccc3ccc4cccc1c4c32 (stereo not drawn)
inactive: T-47D breast 65.9% | BT-549 breast 130% | MDA-MB-435 melanoma 84.2% | SW-620 colon 88.8% | MCF7 breast 64.9% | HCT-116 colon 63% | HCC-2998 colon 98.7% | KM12 colon 95.4%

Oc1ccc(CSc2nnc(-c3ccc(Cl)cc3)n2-c2ccccc2)c2cccnc12
inactive: T-47D breast 48.9% | BT-549 breast 35.7% | MDA-MB-435 melanoma 17.1% | SW-620 colon 23.9% | HCT-116 colon 13.3% | HCC-2998 colon 32.8% | KM12 colon 21.3%
active: MCF7 breast 9.16%

COc1ccc(/C=N/NC(=O)c2cn(C3CC3)c3c(OC)c(N4CC5CCCNC5C4)c(F)cc3c2=O)cc1 (stereo not drawn)
inactive: T-47D breast 85.9% | BT-549 breast 112% | MDA-MB-435 melanoma 100% | SW-620 colon 92.1% | MCF7 breast 70.8% | HCT-116 colon 53.6% | HCC-2998 colon 95.4% | KM12 colon 99.7%

Fc1ccc(-c2cc3nc(C(Cl)Cl)nc(-c4ccc(F)cc4)n3n2)cc1
active: SW-620 colon -29.3% | HCT-116 colon 4.72% | HCC-2998 colon -45.8% | KM12 colon -12.5%
inactive: T-47D breast 34.3% | BT-549 breast 47% | MDA-MB-435 melanoma 14.6% | MCF7 breast 24.2%

NC(N)=Nc1ccc(Nc2cccc(Nc3ccc(Cl)c(C(F)(F)F)c3)c2)cn1
inactive: T-47D breast 23.8% | BT-549 breast 67.8% | MDA-MB-435 melanoma 30.4% | HCT-116 colon 16.1%
active: SW-620 colon 5.81% | MCF7 breast 2.25% | HCC-2998 colon 9.32% | KM12 colon -38.3%
